Results taken from PubChem BioAssay (NCI).
About 83,000 compounds went through this panel and 20% of them were active in at least one assay; those are over-represented in the sample as a whole.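 Growth was measured after 48 h exposure to one concentration of compound in 96-well plates. Values under 10 count as active.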 Active and inactive are the calls of the source.

tested on: SK-MEL-5 melanoma; experiment: NCI-60 one-dose screen, 48 h (100 = growth as untreated, 0 = no growth, -100 = all killed); conditions: 10 µM unless noted
Protocol: Growth inhibition of the SK-MEL-5 human tumor cell line is measured as a screen for anti-cancer activity. Cells are grown in 96 well plates and exposed to the test compound for 48 hours. Compounds are tested at a single concentration, which is 10^-5 M for most compounds. The reported endpoint is percent growth (GI% or GIPRCNT), where numbers from 0 - 100% represent growth inhibition, and numbers from -100% - 0 represent cell death. For example, a value of 40 represents 60% growth inhibition. A value of 0 means no net growth occurred over the course of the experiment. A value of -40 indicates 40% of cells at the beginning of the experiment died by the end of the experiment. A value of -100 means all cells are dead at the end of the experiment.
NCI-60 Human Tumor Cell Lines Screen was performed using the standard one-dose NCI protocol, which is described in more detail at https://dtp.cancer.gov/discovery_development/nci-60/default.htm.
Compounds with GIPRCNT values below 10 were considered active. Activity score was based on GIPRCNT using the following formula: […]
Score is 0 for GIPRCNT values of 100 or above, 50 for GIPRCNT values of 0, and 100 for GIPRCNT values of -100.

SMILES	growth
COc1ccc(OC)c(/C=C/c2nnc(Nc3ccccc3)o2)c1	90% (inactive)
COc1cc(/C=C/C(=O)/C=C/c2cc(OC)c3c(c2OC)OCO3)c(OC)c2c1OCO2	45.1% (inactive)
O=C1CCC(C(=O)NCCNCCNC(=O)C2CCC(=O)N2)N1 (stereo not given)	91.3% (inactive)
CCOc1c(B(O)O)cccc1-c1nc2ccc3[nH]ncc3c2c2c1CCCC2	86.7% (inactive)
CCCCCCN1C(=O)/C(=c2\sc3n(c2=O)C2C(NN=3)N(CC)C(=O)N2CC)c2ccccc21 (stereo not given)	26.8% (inactive)
CC(C)OC(=O)Nc1ccc(-c2nc(-c3cccc(OCCN4CCOCC4)c3)c(-c3ccnc(Br)c3)[nH]2)cc1	21.7% (inactive)
O=C(Cc1ccc2c(c1)OCCO2)Nc1nc2ccc(F)cc2s1	91.1% (inactive)
Cc1ccccc1C(=O)NN	119% (inactive)
COc1ccc(/C=N/Nc2cc(=O)[nH]c3ccc(Cl)cc23)cc1	38.2% (inactive)
CC(=O)OC[C@H]1OC(Sc2sc(C(=O)c3ccc(Cl)cc3)c(N)c2-c2nc3ccccc3s2)[C@H](OC(C)=O)[C@@H](OC(C)=O)[C@@H]1OC(C)=O (stereo not given in full)	85.2% (inactive)
CCCCCCn1c(-c2ccc(C(=O)O/N=C(\N)c3ccc4ccccc4c3)cc2)nc(-c2ccccc2)c1-c1ccccc1	68.2% (inactive)
CNCCCNc1nc2ccccc2c2c(=O)c3cc(OC)ccc3sc12	91.6% (inactive)
CC(C)(C)NC(=O)C(OC(=O)c1cccc(Cl)c1)c1ccc(Cl)cc1 (stereo not given)	98.2% (inactive)
C/C=C(\C)C(=O)N[C@H]1[C@@H](OC(C)=O)C[C@]2(C)C3CC[C@@]4(C)C(CC[C@@H]4C(C)N(C)C)C3CCC2[C@H]1O (stereo not given in full)	5.99% (active)
C=C1C(=O)O[C@H]2[C@H]1CC/C(COC(=O)CCC(=O)NCCOCCOCC(=O)Nc1ccc(OC)c(C(N)=O)c1O)=C\CC[C@@]1(C)O[C@@H]21	102% (inactive)
Clc1ccc(C(/C=C/c2sc(Cl)nc2Cl)=N/Nc2cc(Cl)cc(Cl)c2)cc1	103% (inactive)
COC(=O)[C@H](C)NC(=O)NC(=O)NC(=O)CI	99.5% (inactive)
O=C(N=c1oc2ccccc2cc1-c1cc2ccccc2[nH]1)Nc1ccc(Cl)cc1	99.6% (inactive)
COc1ccc(-c2cc3c4c(nc5ccccc5c4c2)CC(c2cc(OC)c(OC)c(OC)c2)O3)cc1 (stereo not given)	62.6% (inactive)
CCCCN(C)N=Nc1ccc(C(N)=O)cc1	108% (inactive)

SMILES	growth
CNC(C)[C@H]1CCC2C3CCC4C[C@@H](N(C)C(=O)c5ccccc5)CC[C@]4(C)C3CC[C@@]21C (stereo not given in full)	-74.2% (active)
CNCCCC12CCC(c3ccccc31)c1ccccc12	75.3% (inactive)
COc1ccc(C2=Nn3c(nnc3-c3cc(Cl)cc(Cl)c3Cl)SC2)cc1	-13.5% (active)
COc1cc(C2CC(c3cccc(Br)c3)=NN2C(C)=O)cc(OC)c1OC (stereo not given)	23% (inactive)
CCN1C(=O)N(CC)C2Nn3c(s/c(=C4\C(=O)Nc5ccccc54)c3=O)=NC21 (stereo not given)	41.6% (inactive)
COc1cc(C(=O)/C=C/c2ccc(OCCCCCC[P+](c3ccccc3)(c3ccccc3)c3ccccc3)cc2)cc(OC)c1OC	-100% (active)
COc1cccc2c(=O)c3c(sc12)c(N1CCNCC1)nc1ccccc13	95.3% (inactive)
COC(=O)CCC/C=C\C[C@H]1C=CC(=O)/C1=C/C[C@@H](O)CCc1cccc(C(F)(F)F)c1	-83.3% (active)
Cc1ccc2c(-c3cc(-c4ccccc4)nc(N)c3C#N)cc(=O)oc2c1	97% (inactive)
CC1(C)C2CC1C1(/C=N\Nc3ccccc3)C(C2)C(C#N)(C#N)C1(C#N)C#N (stereo not given)	94.4% (inactive)
CCOC(=O)CC1C(COC(=O)NC)OC(n2cnc3c(NC(=O)Nc4ccccc4)ncnc32)C1O[Si](C)(C)C(C)(C)C (stereo not given)	23.5% (inactive)
COc1ccc(-c2nc(NN)c3c(C)nn(-c4ccc(F)cc4)c3n2)cc1	40.7% (inactive)
CN1CCN(c2ccc(-c3ccc4ncc(C#N)c(Nc5ccc(F)c(Cl)c5)c4c3)cn2)CC1	82.9% (inactive)
NCCCNc1nc2ccccc2c2c(=O)c3cc(C(F)(F)F)ccc3sc12	45.8% (inactive)
O=C(CCCCCCSc1nc(-c2ccccc2)cc(-c2ccccc2)n1)NO	9.17% (active)
COc1ccc(-c2conc2-c2ccccc2)cc1	22.4% (inactive)
O=C(N/N=C/c1ccc(Cl)cc1)c1ccc(C(F)(F)F)nc1Nc1cccc(C(F)(F)F)c1	33.1% (inactive)
O=C(O)C(c1ccccc1)N1C(=O)CSC1=S (stereo not given)	102% (inactive)
CN(C)CCCNc1nc2ccccc2c2c(=O)c3cc(F)ccc3sc12	72.6% (inactive)
NCCCNc1nc2ccccc2c2c(=O)c3cc(F)cc(Cl)c3sc12	98.3% (inactive)
